# Measurements: the supplement of paper PMC10849652
# Of roughly 7,900 targets only a part is listed; those with a hit were picked by preference. About 0.6% of all pairs of compound and target were hits. Values without a mark were called inactive.
# Assays:
# Experiment in all cases: log2 fold change, soluble protein after heating vs DMSO (PISA); higher = thermal stabilisation; K562 cells, 10 uM, 30 min; active = over 0.2 and 3.5 SD of the protein, either way, in both replicates (recomputed)
# [1] = compound: CC1=C(C=C(C=C1)NC(=O)C2=CC(=CC=C2)C(C)(C)C#N)NC3=CC4=C(C=C3)N=CN(C4=O)C
# In short: (§1)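 K562 cells at 2×10^6 cells/mL were treated for 30 min with 10 μM compound, and aliquots were heated for 3 min over 48°C-58°C before pooling. Extraction used PBS with 0.5% NP-40 at 4°C, and soluble protein was the supernatant after 21,000xg for 90 min, measured by TMTpro 16plex LC-MS/MS with channel sums equalised. Thermal stability values, relative to control samples and from duplicates, are log2 fold changes.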
# [2] = compound: CC1=C(C=C(C=C1)NC(=O)C2=CC(=CC=C2)N(C)C)NC(=O)C3=CC=C(C=C3)O
# In short: as §1
# [3] = compound: CC1=CC=C(C=C1)SC2=C3C=C(SC3=CN=C2)C(=O)N
# In short: as §1
# [4] = compound: CC1=NC(=CC=C1)C2=C(N=C(N2)C(C)(C)C)C3=CC4=NC=CN=C4C=C3
# In short: as §1
# [5] = compound: CCCCN(Cc1ccc(C(=O)NO)cc1)C(=O)Nc1ccccc1 [Nexturastat A]
# In short: as §1
# [6] = compound: CCCS(=O)(=O)Nc1ccc(F)c(C(=O)c2c[nH]c3ncc(-c4ccc(Cl)cc4)cc23)c1F [vemurafenib]
# In short: as §1
# [7] = compound: CCCS(=O)(=O)Nc1ccc(F)c(C(=O)c2c[nH]c3ncc(Cl)cc23)c1F
# In short: as §1
# [8] = compound: CCCc1cc(C)[nH]c(=O)c1CNC(=O)c1cc(-c2ccnc(N3CCN(C)CC3)c2)cc2c1cnn2C(C)C
# In short: as §1
# [9] = compound: CCN(CC)Cc1ccc2cc(COC(=O)Nc3ccc(C(=O)NO)cc3)ccc2c1 [givinostat]
# In short: as §1
# [10] = compound: CCN(CCCOc1ccc2c(Nc3cc(CC(=O)Nc4cccc(F)c4)[nH]n3)ncnc2c1)CCOP(=O)(O)O [barasertib]
# In short: as §1
# Sequence of UniProt Q99643 (Q99643 whole entry, looked up): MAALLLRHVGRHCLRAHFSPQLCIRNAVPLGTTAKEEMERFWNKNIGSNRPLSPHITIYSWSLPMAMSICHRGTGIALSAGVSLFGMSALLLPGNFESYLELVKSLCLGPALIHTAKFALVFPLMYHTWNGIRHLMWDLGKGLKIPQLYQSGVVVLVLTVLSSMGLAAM
# Sequence of UniProt Q9H4A4 (Q9H4A4 whole entry, looked up): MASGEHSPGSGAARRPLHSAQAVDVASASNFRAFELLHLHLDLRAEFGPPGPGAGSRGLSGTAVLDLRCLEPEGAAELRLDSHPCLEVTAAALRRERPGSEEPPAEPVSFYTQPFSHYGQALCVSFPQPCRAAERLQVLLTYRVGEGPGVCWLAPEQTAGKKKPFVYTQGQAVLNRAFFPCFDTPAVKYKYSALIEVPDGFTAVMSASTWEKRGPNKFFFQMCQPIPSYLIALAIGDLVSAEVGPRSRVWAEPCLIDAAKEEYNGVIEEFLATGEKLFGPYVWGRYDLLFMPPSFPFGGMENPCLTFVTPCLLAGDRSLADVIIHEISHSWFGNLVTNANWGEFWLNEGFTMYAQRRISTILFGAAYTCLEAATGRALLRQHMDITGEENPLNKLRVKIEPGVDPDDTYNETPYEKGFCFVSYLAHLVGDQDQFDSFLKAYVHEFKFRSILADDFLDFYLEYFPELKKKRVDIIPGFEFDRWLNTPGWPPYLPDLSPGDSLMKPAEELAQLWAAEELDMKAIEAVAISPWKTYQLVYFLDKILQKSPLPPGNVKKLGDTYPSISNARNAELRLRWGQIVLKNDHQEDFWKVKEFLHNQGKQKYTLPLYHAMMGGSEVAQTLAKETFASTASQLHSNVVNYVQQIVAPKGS
# Sequence of UniProt Q9BVS4 (Q9BVS4 whole entry, looked up): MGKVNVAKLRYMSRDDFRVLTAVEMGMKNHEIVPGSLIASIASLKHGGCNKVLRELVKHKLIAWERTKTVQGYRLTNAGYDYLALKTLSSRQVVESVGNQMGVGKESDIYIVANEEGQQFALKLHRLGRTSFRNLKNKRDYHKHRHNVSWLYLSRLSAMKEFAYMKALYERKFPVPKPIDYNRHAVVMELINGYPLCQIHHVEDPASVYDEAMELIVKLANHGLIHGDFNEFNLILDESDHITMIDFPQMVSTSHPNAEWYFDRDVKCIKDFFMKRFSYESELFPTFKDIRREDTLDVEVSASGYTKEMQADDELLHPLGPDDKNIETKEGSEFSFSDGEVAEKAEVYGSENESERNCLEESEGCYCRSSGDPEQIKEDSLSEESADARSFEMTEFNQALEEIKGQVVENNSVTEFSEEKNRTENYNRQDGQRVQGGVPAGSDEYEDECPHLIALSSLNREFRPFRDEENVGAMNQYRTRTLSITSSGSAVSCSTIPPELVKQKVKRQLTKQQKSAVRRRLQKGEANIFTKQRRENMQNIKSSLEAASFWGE
# Sequence of UniProt Q9GZR1 (Q9GZR1 whole entry, looked up): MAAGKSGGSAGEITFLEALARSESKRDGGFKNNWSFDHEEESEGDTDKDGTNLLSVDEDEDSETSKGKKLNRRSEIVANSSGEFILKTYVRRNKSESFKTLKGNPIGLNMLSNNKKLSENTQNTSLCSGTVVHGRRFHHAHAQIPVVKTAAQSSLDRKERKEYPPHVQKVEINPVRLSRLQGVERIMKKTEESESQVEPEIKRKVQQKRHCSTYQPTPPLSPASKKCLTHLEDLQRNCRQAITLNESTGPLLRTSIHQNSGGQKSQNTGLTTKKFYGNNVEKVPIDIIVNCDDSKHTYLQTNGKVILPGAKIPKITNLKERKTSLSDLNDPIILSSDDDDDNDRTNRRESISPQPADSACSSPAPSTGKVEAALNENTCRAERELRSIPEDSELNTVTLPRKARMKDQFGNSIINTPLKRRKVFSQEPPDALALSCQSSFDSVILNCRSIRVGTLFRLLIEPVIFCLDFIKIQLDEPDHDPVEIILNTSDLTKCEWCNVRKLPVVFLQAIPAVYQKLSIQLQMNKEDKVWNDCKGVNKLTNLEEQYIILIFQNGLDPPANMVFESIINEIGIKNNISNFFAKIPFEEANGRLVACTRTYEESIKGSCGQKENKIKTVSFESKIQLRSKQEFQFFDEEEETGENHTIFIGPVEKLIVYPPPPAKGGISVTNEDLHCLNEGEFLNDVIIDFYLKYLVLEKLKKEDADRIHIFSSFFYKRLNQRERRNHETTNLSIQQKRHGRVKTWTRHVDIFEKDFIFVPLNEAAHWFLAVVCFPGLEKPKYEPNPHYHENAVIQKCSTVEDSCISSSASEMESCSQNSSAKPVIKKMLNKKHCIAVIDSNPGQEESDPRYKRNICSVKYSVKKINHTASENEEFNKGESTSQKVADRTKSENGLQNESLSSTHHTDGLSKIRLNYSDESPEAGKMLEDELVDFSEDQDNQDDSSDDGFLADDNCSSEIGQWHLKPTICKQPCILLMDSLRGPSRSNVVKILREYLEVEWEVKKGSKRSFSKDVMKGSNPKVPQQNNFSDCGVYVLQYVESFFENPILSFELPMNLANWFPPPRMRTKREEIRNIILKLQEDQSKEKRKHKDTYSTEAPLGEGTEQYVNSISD
# Sequence of UniProt Q9NSI8 (Q9NSI8 whole entry, looked up): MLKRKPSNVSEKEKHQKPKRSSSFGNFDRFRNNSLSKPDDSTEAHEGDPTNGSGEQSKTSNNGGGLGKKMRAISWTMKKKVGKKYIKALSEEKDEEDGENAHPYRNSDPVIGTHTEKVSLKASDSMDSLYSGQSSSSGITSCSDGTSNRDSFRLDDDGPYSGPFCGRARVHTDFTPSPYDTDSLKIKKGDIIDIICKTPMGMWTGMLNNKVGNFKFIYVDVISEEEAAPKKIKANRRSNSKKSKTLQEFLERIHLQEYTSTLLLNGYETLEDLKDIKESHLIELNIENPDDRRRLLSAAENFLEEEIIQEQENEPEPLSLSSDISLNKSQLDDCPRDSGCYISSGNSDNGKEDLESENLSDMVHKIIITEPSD
Target,log2 fold change [1],log2 fold change [2],log2 fold change [3],log2 fold change [4],log2 fold change [5],log2 fold change [6],log2 fold change [7],log2 fold change [8],log2 fold change [9],log2 fold change [10]
SDHC (UniProt Q99643),0.01,0.023,-0.041,0.023,-0.217,0.128,0.038,-0.122,-0.108,-0.04
SENP6 (UniProt Q9GZR1),-0.048,-0.006,0.037,-0.007,0.247,-0.028,-0.01,0.077,0.057,-0.026
RPS2 (UniProt P15880),0.006,0.009,-0.075,-0.036,0.192,-0.116,-0.099,0.084,-0.011,-0.095
SEPTIN5 (UniProt G3XAH0),-0.002,-0.046,0.04,,-0.255 (active),0.058,0.023,-0.009,0.014,0.002
RNF167 (UniProt Q9H6Y7),0.037,0.008,-0.041,0.037,-0.059,0.031,-0.06,-0.096,0.005,0.018
RPS14 (UniProt P62263),0.03,0,-0.041,-0.004,0.102,-0.066,-0.038,0.046,0.023,-0.04
SAMSN1 isoform 3 (UniProt Q9NSI8),0.014,-0.011,0.029,0.017,-0.027,-0.001,0.029,0,0.02,0.042
RPS12 (UniProt P25398),0.036,0.006,-0.013,-0.027,0.038,-0.057,-0.035,0.073,-0.035,-0.059
RIOK2 (UniProt Q9BVS4),0.035,0.006,-0.046,-0.021,0.178,-0.001,-0.007,0.056,0.035,0
RPS20 isoform 2 (UniProt P60866),0.056,0.021,-0.049,-0.077,0.112,-0.117,-0.068,0.008,-0.032,-0.063
RNPEP (UniProt Q9H4A4),0.032,-0.024,0.002,0.023,-0.023,0.058,0.052,-0.013,-0.112,0.036
SIK3 (UniProt H0Y4E8),0.017,0.18,-0.062,-0.066,,-0.08,-0.076,-0.026,0.098,
"RAD50, A0A494C0Y7",-0.005,-0.03,-0.063,-0.041,,0.045,0,-0.244,,-0.171
RAC1 (UniProt P63000),0.14,-0.002,-0.055,0.241,-0.021,-0.046,-0.008,0.032,-0.059,-0.026
